Screening results (PubChem)
aSyn UTR act: Activators via SNCA 5'UTR binding, MLPCN | alpha-synuclein 5'UTR reporter, activators screen | activity score, % (tested at 7.5 µM), hits read low | actives 7.1% (n = 300,000); in the data active = activity score below about -60%
Starred values were filed as active, the others as inactive. These entries were drawn from the full list.

SMILES	aSyn UTR act
NC(N)=NC(=S)Nc1ccc(Cl)cc1	-106*
Cc1cc2cc(OCc3ccccc3)ccc2n1C	-183*
Cc1ccc(Cn2nc(C)cc2C(=O)Nc2ccccc2Cl)cc1	-151*
FCCCOc1ccc(-c2nccc(-c3ccccn3)n2)cc1	-63*
O=C(Nc1ccccc1)C1=C[C@H](c2ccc(C(F)(F)F)cc2)C[C@H](OCCCCO)O1	-91*
CCN1CCN(c2ccc(NC(=O)c3ccco3)cc2Cl)CC1	-112*
Cc1ccccc1SCCNC(=O)CCc1ccccc1	-64*
O=C(CCc1ccccc1)Nc1cccnc1	-63*
[O-]/C(=C(\C(=S)Nc1ccc(Cl)cc1)[n+]1ccccc1)c1ccc(OC(F)F)cc1	-79*
C/C(=N/Nc1nc(-c2ccc(Cl)cc2)cs1)c1cccs1	-75*
CC1CCC(NC(=O)CCNS(=O)(=O)c2ccccc2)CC1 (configuration not stated)	-62*
COc1cccc(-c2nc(-c3ccc4c(c3)NC(=O)CO4)cs2)c1	-197*
Cc1ccc(NC(=O)C2=C(O)c3sccc3N(C)S2(=O)=O)cc1	-101*
Cc1ccc(-c2cc(N)n(-c3ccc(F)cc3)n2)cc1	-147*
COCCNC(=O)Cn1nc(-c2ccccc2OC)ccc1=O	-62*
CCOC(=O)Nc1nc(-c2ccccc2)c(C(=O)c2ccc(Cl)cc2)s1	114
COc1ccc(C(=O)COC(=O)c2ccn(C)n2)cc1	-83*
Cc1ccnc(Nc2nc(-c3ccccc3)cs2)c1	-155*
COc1ccc2c(CC(=O)N3CCc4ccccc43)coc2c1	-105*
CCOC(=O)C1(Cc2ccccc2)CCCN(C(=O)C=C(C)C)C1 (configuration not stated)	-137*
CCC(=O)N(CC)c1nc(-c2ccc(OC)cc2)cs1	-161*
CC(C)C(=O)NC(=S)Nc1sc2c(c1C(N)=O)CCCC2	-121*
COc1ccc(C(=O)Nc2ccc3nc(C)c(C)nc3c2)cc1	-87*
O=C(N/N=C/c1cccnc1)c1cccs1	-82*
Cc1cccc(-n2nc3c(c2NC(=O)C2CC2)CS(=O)(=O)C3)c1C	-85*
SMILES	aSyn UTR act
Cc1cc(Cl)ccc1OCC(=O)Nc1ccncc1	-81*
CN(C(=O)/C=C/c1ccc2c(c1)OCO2)c1ccccc1	-89*
COc1cccc(-c2noc(C3CCCN(C(=O)CC(C)(C)C)C3)n2)c1 (configuration not stated)	-127*
Cc1ccc(NN=C2c3ccccc3-c3ccccc32)cc1	-212*
COc1cc(C(=O)N2CCN(c3cc(Cl)ccc3Cl)CC2)cc(OC)c1OC	89
Fc1ccc(/C=C/c2nnc(-c3cccs3)o2)cc1	-129*
N/C(=N\OC(=O)c1ccccc1[N+](=O)[O-])c1ccccn1	-104*
COc1ccc(-c2nnc(-c3ccc(C)cc3)o2)cc1	-103*
Cc1cccc(C(=O)Nc2cccc(OC(=O)c3cccc(C)c3)c2)c1	-115*
Cc1ccc(C)c(OCc2nc3ccccc3[nH]2)c1	-113*
Cc1ccc(/C=C2/C(=O)ON=C2c2ccccc2)o1	-66*
Cc1nn(Cc2c(Cl)cccc2Cl)c(C)c1NC(=O)c1cn(-c2ccccc2)nc1-c1ccccc1	122
O=C(Nc1ccc(F)cc1)C1COc2ccccc2O1 (configuration not stated)	-72*
CC(NC(=O)c1cc(COc2ccccc2)on1)c1nccs1 (configuration not stated)	-169*
CC(=O)c1ccc(N2CCN(c3ncccn3)CC2)cc1	-125*
CCCCc1ccc(Nc2ncccc2C#N)cc1	-87*
Cc1[nH]c2ccccc2c1-c1nc2ccccc2[nH]c1=O	-63*
Cc1cccc(NC(=O)c2cc(-c3cc(Cl)ccc3O)n[nH]2)c1	-224*
Cc1ccc2nc(Cl)c(-c3ccccc3)cc2c1	74
O=C1C=C(c2ccccc2)C[C@H](c2cccs2)[C@H]1n1nnc([N+](=O)[O-])n1	88
N/C(=N\C(=S)Nc1ccccc1)c1ccccc1	-170*
CN1c2ccsc2/C(=N/Nc2ccccc2)CS1(=O)=O	-123*
CCOC(=O)c1cnn(-c2ccc(C)cc2)c1N	-100*
CCOc1ccc(NC(=S)c2ccc3ccccc3n2)cc1	-67*
CCc1cc(C(=O)NNC(=S)Nc2ccccc2C)cs1	-147*
SMILES	aSyn UTR act
CCn1c(SCC(=O)c2ccccc2)nnc1-c1cnccn1	-78*
Cc1cccc(C(=O)O/N=C/c2c(N3CCOCC3)n(C)c3ccccc23)c1	72
Cc1cccc(N(C)C(=O)c2cc3cc4ccc(C)cc4nc3o2)c1	-605*
O=C(CN1CCOCC1)Nc1ccc(C2CCCCC2)cc1	-75*
O=C1OC2(CCCCC2)OC(=O)C1=CNc1ccc2c(c1)OCO2	-83*
CCn1cnc2sc(C(=O)Oc3ccc(Br)cc3)c(C)c2c1=O	-77*
Cc1c(/C=C/C(=O)c2ccccc2O)cnn1C	-227*
Clc1ccc(Nc2nc(-c3ccncc3)cs2)cc1	-85*
CC(=O)c1sc(Nc2nc3cc4c(cc3s2)OCO4)nc1C	-178*
Cc1sc(NC(=O)c2ccco2)nc1-c1ccccc1	-95*
Cc1ccc(C(=O)Nc2ccccc2C(N)=O)o1	-78*
COc1ccc(NN=Nc2ccc([N+](=O)[O-])cc2)cc1	-240*
Cc1ccnc(Nc2nc(-c3sc(C)nc3C)cs2)c1	-161*
CCc1ccc(Nc2nnc(SCC(=O)NCCN3C(=O)CSC3=O)s2)cc1	-65*
CCc1c(C)sc(NC(=S)Nc2nc(C)cc(C)n2)c1C(=O)OC	-98*
CC(=O)OCC1OC(n2cc(F)c(=O)[nH]c2=O)C(OC(C)=O)C1OC(C)=O (configuration not stated)	-181*
Cc1cc(NC(=O)/C=C/c2ccc(Cl)cc2)no1	-78*
Cc1ccc(/C=C/C(=O)c2cc(Br)ccc2OC(=O)c2ccco2)cc1	-94*
CCC1CCCCN1C(=O)c1cc(-c2ccc(Cl)c(Cl)c2)on1 (configuration not stated)	-94*
COc1cccc(C(=O)Nc2ccc(C3CC3(Cl)Cl)cc2)c1 (configuration not stated)	-169*
CCc1nn2cc(-c3ccccc3)nc2s1	80
CCCCCCCCCCn1ccc(=N)cc1	106
C=CCS/C(N)=N\N=C\c1c(O)ccc2ccccc12	-195*
Fc1ccc(/C=N/Nc2nc3ccccc3[nH]2)cc1F	-159*
O=C(COc1ccccc1Cl)Nc1ccc2c(c1)OCO2	-145*
SMILES	aSyn UTR act
CC(=O)Nc1ccc(NC(=O)C(C)OC(=O)/C(C#N)=C/c2ccc(N(C)C)cc2)cc1 (configuration not stated)	-85*
O=C(Nc1ccc(Oc2ccc(NC(=O)Nc3ccc([N+](=O)[O-])cc3)cc2)cc1)Nc1ccc([N+](=O)[O-])cc1	91
Cc1ccccc1-c1noc(-c2ccc(O)cc2)n1	-226*
C=CCn1c(SCc2ccc(OC)cc2)nnc1-c1cccnc1	-117*
Cn1c2ccccc2c(=O)c2ccc(-c3ccc4c(c3)OCO4)cc21	-145*
Cc1ccc(/C(N)=N/OC(=O)CCc2ccccc2)cc1	-129*
O=C(Nc1ccc2c(c1)OCO2)c1ccc(Br)o1	-256*
O=C(Nc1ccc2c(c1)OCCO2)C(=O)NC1CC1	-74*
O=C(CSc1nnc(-c2ccc(O)cc2)o1)Nc1ccccc1	-100*
COCCN=C1Sc2nc3ccc(C)cc3cc2CN1Cc1ccco1	-68*
CC(=O)c1c(C)nc(Nc2nc3ccccc3s2)nc1C	-83*
NC(=O)C1=NOC(CNc2ncc(C(F)(F)F)cc2Cl)C1 (configuration not stated)	-72*
